In PubChem BioAssay (NCI):
Where “and” joins values, the source holds several entries; their conditions need not be identical. Equal values may be shown once. Compounds without any hit were thinned out: in the full panel of roughly 83,000, 20% have a hit.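 Single-dose data. Exposure time 48 hours. Values below 10 considered active.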 A number with no mark means an inactive call. Calls of active or inactive are those of the source.

These compounds were tested on MDA-MB-468 breast (assay: NCI-60 one-dose screen, 48 h (100 = growth as untreated, 0 = no growth, -100 = all killed)). Details: 10 µM unless noted.

| SMILES | growth |
| --- | --- |
| CCCCCCn1c(=N)n(CC(O)COc2cccc(C)c2)c2ccccc21 (configuration not stated) | -68.7% (active) |
| COc1ccc(/C=N/Nc2ccnc3cc(Cl)ccc23)cc1Cl | -71.9% (active) |
| CC(C)OC(=O)c1ccc2n1CCCc1cnc(Nc3ccccc3)nc1-2 | 44.6% |
| Cc1cc(=O)oc2cc(OC(=O)N3CCN(C)CC3)ccc12 | 107% |
| CC(=O)C[n+]1ccccc1Sc1ccc(Cl)cc1 | 97.3% |
| Cc1nn(-c2ccccc2)c2nc(Cl)c(C=O)c(-c3ccccc3)c12 | 94.7% |
| Cc1cc2nc(C(Cl)Cl)nc(-c3ccc(Cl)cc3)n2n1 | -47.3% (active) |
| NC(CSC(c1ccccc1)(c1ccccc1)c1cccc2ccccc12)C(=O)O (configuration not stated) | 86% |
| Cc1cccc2c3c(sc12)C(c1ccc(Cl)cc1)C(C#N)=C(/N=C/c1ccc(Cl)cc1)O3 (configuration not stated) | 10.9% |
| CCOc1ccc(C(=O)Cc2ccccc2)cc1 | 90.2% and 96% |
| NN=C(c1ccc(Cl)cc1)c1ccc(Cl)cc1 | 111% |
| CN(Cc1ccccc1)c1nc(Cl)c(C2CC(c3ccc(Cl)cc3)=NN2c2cc(Cl)cc(Cl)c2)s1 (configuration not stated) | 101% |
